Measured values reported in PubChem BioAssay (Tox21).
Results filed as inconclusive are left out. The source made the active and inactive calls. Unless noted, the call rests on the fitted dose curve; in most records, active means well fitted curve in the direction sought with a large enough effect in the repeat runs; inconclusive means weak or mixed curves; inactive means no such curve, though single readings can be large; an effect the other way counts as inactive or inconclusive.

Experiments:
[1] = qHTS assay to identify small molecule agonists of the peroxisome proliferator-activated receptor delta (PPARd) signaling pathway - cell viability counter screen (AID 743211); further: nearly all actives have a fitted effect of over 55% in size
Outline: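 In the same wells used for beta-lactamase reporter measurement, cytotoxicity is scored by CellTiter-Glo. HEK293H PPARd-bla cells receive compound for 17 h at 37C following a 5 h settling period.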

[2] = target: Peroxisome proliferator-activated receptor delta (Homo sapiens) (UniProt Q03181); assay: qHTS assay to identify small molecule agonists of the peroxisome proliferator-activated receptor delta (PPARd) signaling pathway (AID 743212; calls by dose curve)
Peroxisome proliferator-activated receptor delta (Homo sapiens), sequence (Q03181 whole entry, looked up): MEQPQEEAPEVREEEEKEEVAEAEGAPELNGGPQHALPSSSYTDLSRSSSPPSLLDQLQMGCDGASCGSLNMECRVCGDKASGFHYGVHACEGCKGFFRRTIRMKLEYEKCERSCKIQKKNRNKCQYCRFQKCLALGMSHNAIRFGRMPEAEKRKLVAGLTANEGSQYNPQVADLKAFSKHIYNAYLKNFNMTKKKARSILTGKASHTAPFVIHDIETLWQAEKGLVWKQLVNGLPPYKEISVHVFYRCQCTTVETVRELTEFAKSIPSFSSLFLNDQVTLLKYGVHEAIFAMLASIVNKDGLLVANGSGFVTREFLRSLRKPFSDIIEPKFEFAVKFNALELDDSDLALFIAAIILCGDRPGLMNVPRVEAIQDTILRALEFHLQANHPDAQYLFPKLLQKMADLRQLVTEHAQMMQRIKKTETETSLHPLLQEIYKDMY
Outline: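 Read-out: beta-lactamase FRET fluorescence after 2 h room-temperature incubation with LiveBLAzer B/G substrate. Cells were HEK293H carrying a UAS-bla reporter for PPARd, treated at 37 C with DMSO-dissolved compounds.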

[3] = qHTS assay to identify small molecule antagonists of the peroxisome proliferator-activated receptor delta (PPARd) signaling pathway - cell viability counter screen (AID 743213); further: nearly all actives have a fitted effect of over 50% in size
Outline: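 Viability counter-screen, qHTS format: PPARd-bla HEK293H, L165041 300 nM final, 17 h compound exposure at 37 C, CellTiter-Glo luminescence after 30 min RT.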

[4] = target: Peroxisome proliferator-activated receptor delta (Homo sapiens) (UniProt Q03181); assay: qHTS assay to identify small molecule antagonists of the peroxisome proliferator-activated receptor delta (PPARd) signaling pathway (AID 743215; active means well fitted inhibition curve with a large enough effect in the signal ratio in the repeat runs, not every such curve was filed as active; the % refers to the signal ratio;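 further: cells stimulated with agonist L165041 at 300 nM final during compound exposure; series mostly up to about 62 µM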)
Outline: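 Screen format: qHTS, antagonist mode. HEK293H PPARd-bla cells received compound and 300 nM L165041 (final), 17 h, 37 C. Beta-lactamase detected via FRET substrate fluorescence, 2 h, room temperature.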

[5] = qHTS assay to identify small molecule agonists of the farnesoid-X-receptor (FXR) signaling pathway - cell viability counter screen (AID 743218); further: nearly all actives have a fitted effect of over 45% in size
Outline: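 Same-well cytotoxicity check on FXR-UAS-bla HEK 293T cells: 5 h attachment, 16 h compound at 37 C, CellTiter-Glo luminescence read at room temperature after 30 min.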

[6] = qHTS assay to identify small molecule antagonists of the farnesoid-X-receptor (FXR) signaling pathway - cell viability counter screen (AID 743221; active means well fitted cell-killing curve with a large enough effect in the repeat runs, not every such curve was filed as active; further: nearly all actives have a fitted effect of over 50% in size)
Outline: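 Here viability was scored by luminescence after CellTiter-Glo addition to wells already read for beta-lactamase. Prior treatment: compound plus CDCA (50 uM final), 16 h, 37 C, HEK 293T FXR-bla cells.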

[7] = target: Vitamin D3 receptor (Homo sapiens) (UniProt P11473); assay: qHTS assay to identify small molecule agonists of the vitamin D receptor (VDR) signaling pathway (AID 743222; calls by dose curve)
Vitamin D3 receptor (Homo sapiens), sequence (P11473 whole entry, looked up): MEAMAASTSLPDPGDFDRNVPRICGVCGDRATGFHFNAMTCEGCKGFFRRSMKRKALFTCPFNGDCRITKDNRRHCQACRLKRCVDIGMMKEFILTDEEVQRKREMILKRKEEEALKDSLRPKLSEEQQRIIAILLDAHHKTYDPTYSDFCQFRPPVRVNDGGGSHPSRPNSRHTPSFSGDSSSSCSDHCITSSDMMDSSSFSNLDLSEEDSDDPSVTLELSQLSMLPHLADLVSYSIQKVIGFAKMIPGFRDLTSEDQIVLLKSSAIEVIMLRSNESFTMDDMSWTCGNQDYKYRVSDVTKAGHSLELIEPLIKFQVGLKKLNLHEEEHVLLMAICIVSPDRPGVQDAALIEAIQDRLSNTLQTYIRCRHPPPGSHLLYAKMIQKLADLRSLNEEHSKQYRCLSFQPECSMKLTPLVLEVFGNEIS
Outline: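 Using LiveBLAzer B/G FRET detection, agonism was scored in VDR-bla cells exposed overnight (16 h, 37C) to DMSO-dissolved compounds; substrate incubation was 2 h at room temperature.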

[8] = target: Vitamin D3 receptor (Homo sapiens) (UniProt P11473); assay: qHTS assay to identify small molecule antagonists of the vitamin D receptor (VDR) signaling pathway (AID 743223; active means well fitted inhibition curve with a large enough effect in the signal ratio in the repeat runs, not every such curve was filed as active; the % refers to the signal ratio)
Outline: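 Inhibition of agonist-driven VDR signalling is scored in VDR-bla cells: 3 nM final 1alpha,25-dihydroxyvitamin D3 plus compound, 16 h at 37C, then beta-lactamase detection by FRET substrate fluorescence after 2 h.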

[9] = qHTS assay to identify small molecule agonists of the vitamin D receptor (VDR) signaling pathway - cell viability counter screen (AID 743224); further: series mostly up to about 63 µM; nearly all actives have a fitted effect of over 50% in size
Outline: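 Counter screen for cytotoxicity: VDR-bla cells at 2,000 cells/well, 16 h compound exposure, then CellTiter-Glo luminescence after the beta-lactamase measurement.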

[10] = qHTS assay to identify small molecule antagonists of the vitamin D receptor (VDR) signaling pathway - cell viability counter screen (AID 743225); further: nearly all actives have a fitted effect of over 50% in size
Outline: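 Compounds were pinned onto VDR-bla HEK 293T cells together with 1-alpha,25-dihydroxyvitamin D3 at 3 nM final. After 16 h at 37C and 5% CO2 plus the reporter readout, cell viability was measured by CellTiter-Glo luminescence (30 min, room temperature).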

[11] = qHTS assay to identify small molecule agonists of the NFkB signaling pathway (AID 1159509; active means well fitted curve in the direction sought with a large enough effect in the signal ratio in the repeat runs, not every such curve was filed as active; the % refers to the signal ratio; further: series mostly up to about 61 µM)
Outline: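 Readout: FRET fluorescence, 405 nm excitation, 460/530 nm emission; beta-lactamase expression disrupts FRET. Cells: ME-180 stably carrying NF-kB-driven bla reporter. Compound exposure 5 hr, 37 C, 5% CO2.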

[12] = qHTS assay to identify small molecule agonists of the NFkB signaling pathway - cell viability counter screen (AID 1159515; calls by dose curve; further: series mostly up to about 61 µM; nearly all actives have a fitted effect of over 55% in size)
Outline: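 Counter screen run alongside the NFkB-bla agonist assay: ME-180 reporter cells exposed to compounds for 5 hr, then lysed with CellTiter-Glo in the same wells. Luminescence, read after 30 min, reflects viable cells.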

[13] = qHTS assay to identify small molecule agonists of the endoplasmic reticulum stress response signaling pathway (AID 1159516; active means well fitted activation curve with a large enough effect in the signal ratio in the repeat runs, not every such curve was filed as active; the % refers to the signal ratio)
Outline: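 For this screen, HeLa cells stably carrying beta-lactamase under the ER stress response element received test compounds, positive controls or DMSO for 5 hr at 37 C; B/G FRET substrate was then added and dual-wavelength emission recorded.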

[14] = qHTS assay to identify small molecule agonists of the endoplasmic reticulum stress response signaling pathway - cell viability counter screen (AID 1159517; calls by dose curve)
Outline: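 Steps: seed 1,500 ESRE-bla HeLa cells per well; incubate overnight at 37 C, 5% CO2; add compounds in DMSO for 5 hr; run FRET substrate 2 hr RT; add CellTiter-Glo, wait 30 min, read luminescence.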

[15] = qHTS assay to identify small molecule agonists of the AP-1 signaling pathway - cell viability counter screen (AID 1159525; calls by dose curve; further: nearly all actives have a fitted effect of over 55% in size)
Outline: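 Same-well cytotoxicity counter screen of the Tox21 10K library in ME-180 cells. The readout is ATP-dependent luminescence after 5 h compound treatment. Data are normalised to DMSO and tetra n-octyl ammonium bromide controls.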

[16] = qHTS assay to identify small molecule agonists of the AP-1 signaling pathway (AID 1159526; calls by dose curve)
[17] = target: Bile acid receptor (Homo sapiens) (UniProt Q96RI1); assay: qHTS assay to identify small molecule antagonists of the farnesoid-X-receptor (FXR) signaling pathway (AID 743217; active means well fitted inhibition curve with a large enough effect in the signal ratio in the repeat runs, not every such curve was filed as active; the % refers to the signal ratio)
Bile acid receptor (Homo sapiens), sequence (Q96RI1 whole entry, looked up): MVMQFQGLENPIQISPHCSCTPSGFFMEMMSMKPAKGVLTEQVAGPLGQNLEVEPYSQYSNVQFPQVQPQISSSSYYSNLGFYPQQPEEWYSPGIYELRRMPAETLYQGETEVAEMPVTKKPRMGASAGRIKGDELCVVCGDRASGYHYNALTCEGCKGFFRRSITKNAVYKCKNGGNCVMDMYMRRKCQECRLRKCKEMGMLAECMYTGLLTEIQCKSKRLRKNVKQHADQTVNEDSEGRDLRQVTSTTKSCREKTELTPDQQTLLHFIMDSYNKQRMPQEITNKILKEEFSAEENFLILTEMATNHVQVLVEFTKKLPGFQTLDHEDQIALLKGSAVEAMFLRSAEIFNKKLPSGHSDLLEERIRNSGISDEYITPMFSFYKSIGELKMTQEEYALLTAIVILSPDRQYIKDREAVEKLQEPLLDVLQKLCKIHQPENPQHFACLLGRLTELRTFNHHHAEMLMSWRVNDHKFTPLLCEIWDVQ
Outline: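 Quantitative HTS, beta-lactamase reporter format: FXR-UAS-bla HEK 293T cells co-treated 16 h at 37 °C with compounds and 50 uM final chenodeoxycholic acid, then read by B/G FRET fluorescence.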

[18] = target: Bile acid receptor (Homo sapiens) (UniProt Q96RI1); assay: qHTS assay to identify small molecule agonists of the farnesoid-X-receptor (FXR) signaling pathway (AID 743220; active means well fitted activation curve with a large enough effect in the signal ratio in the repeat runs, not every such curve was filed as active; the % refers to the signal ratio)
Outline: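 FXR-UAS-bla HEK 293T cells carrying a UAS-driven beta-lactamase reporter were plated for 5 h at 37C/5% CO2, then exposed to DMSO-dissolved Tox21 10K compounds for 16 h at 37C. A LiveBLAzer B/G FRET substrate was loaded for 2 h at room temperature before fluorescence reading.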

[19] = target: Nuclear receptor ROR-gamma (Homo sapiens) (UniProt P51449); assay: qHTS assay to identify small molecule antagonists of the retinoid-related orphan receptor gamma (ROR-gamma) signaling pathway (AID 1159521)
Outline: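 Test compounds were applied to Tet-on RORγ CHO cells 2 h ahead of doxycycline hyclate (1 uM final). Luciferase reporter activity was quantified by luminescence after 16 h at 37 C and 5% CO2.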

[20] = qHTS assay to identify small molecule antagonists of the retinoid-related orphan receptor gamma (ROR-gamma) signaling pathway - cell viability counter screen (AID 1159520); further: nearly all actives have a fitted effect of over 50% in size
Outline: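 Tet-on ROR gamma CHO cells were given compounds for 2 hr, then doxycycline hyclate at 1 uM final, and incubated 16 hr at 37 C. Viability was measured as ATP content by CellTiter-Glo luminescence.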

Measured: Potency

CC(C)(Cl)Cl
not listed: [17] | [18] | [19] | [20]
inactive: all other assays above

Cc1cccc([N+](=O)[O-])c1
not listed: [4] | [15] | [19] | [20]
inactive: all other assays above

CCOP(=S)(OCC)SCCSCC
not listed: [7] | [8] | [15] | [17] | [18] | [20]
inactive: all other assays above

OCCN(CCO)CCO
inactive: [1] | [3] | [5] | [6] | [9] | [10] | [11] | [12] | [13] | [14] | [16]

O=[N+]([O-])c1ccc([As](=O)(O)O)cc1
not listed: [13] | [15] | [17] | [18] | [19] | [20]
inactive: all other assays above

c1ccc(-c2ccccc2)cc1
not listed: [7] | [8] | [13]
inactive: all other assays above

C1CC2OC2CC1C1CO1 (stereo not given)
not listed: [11]
inactive: all other assays above

CCCCCCCCCl
not listed: [19] | [20]
inactive: all other assays above

COC(=O)c1ccccc1C(=O)OC
not listed: [2] | [4] | [5] | [13] | [15]
inactive: all other assays above
